This passage reports inhibition results from PubChem BioAssay.

Activity calls are given as the source filed them. The rule behind the calls is not given here.

The assay in a line: Brca1-Bard1 BiLC signal decrease – luminescence, single concentration, counter-screen for Mdm2/MdmX interaction inhibitor project, confirmation (AID 504668). The settings on record: Brca1/Bard1 bimolecular luciferase complementation counterscreen, at 8 µM, active compounds read high. A general note: Counterscreens check selectivity or assay interference.
The term inhibition denotes the share of the control response that was lost under treatment. In the case of `Cc1cc(SC#N)cc(C)c1NC(=O)CCl`, the inhibition is 33.8% (active).

Take `O=C(CCS(=O)(=O)c1ccc(F)cc1)Nc1nc(-c2ccncc2)cs1`: the inhibition was 34.2% (active). Under `O=C(N/N=C/c1cc(Br)ccc1O)c1cccc(N2CCCC2=O)c1` stands 31.4% (active). Under `Cc1ccc(O)c(N=Nc2nccs2)c1` stands 23.2% (active); under `O=c1c2ccccc2nc(/C=C/c2cc(Br)ccc2O)n1CCO`, 32.4% (active); under `CCc1ccc(/C=C/C(=O)c2c(C)cc(C)[nH]c2=O)cc1`, 30.6% (active). With `O=c1c2cc(Br)ccc2nc(-c2cccc(C(F)(F)F)c2)n1O` the figure was 29.9% (active).

Consider `COc1ccc2[nH]c3c(N4CCC(O)(c5cccc(C(F)(F)F)c5)CC4)ncnc3c2c1`, for which the inhibition was 32.1% (active). With `O=c1nc(Nc2ccc(OCc3ccccc3)cc2)sc2ncccc12` the figure was 23.4% (active); with `COc1ccccc1N(CC(=O)N/N=C/c1c(O)ccc2ccccc12)S(C)(=O)=O`, 26.2% (active). With `COc1ccc(N/N=C(/N=Nc2nc(C)cc(=O)[nH]2)c2ccccc2)cc1` the figure was 30.7% (active); with `O=C(Nc1nc(-c2ccccn2)cs1)c1cccc(-n2cnnn2)c1`, 26.2% (active). Under `COc1cc(Br)cc(/C=N/NC(=O)Cc2ccc(C(F)(F)F)cc2[N+](=O)[O-])c1O` stands 32.8% (active); under `CCN(CC)Cc1c(O)ccc2c1O/C(=C\C=C\c1ccccc1)C2=O`, 25.3% (active). Regarding `C/C(=N\NC(=O)c1ccc(Cl)c(Cl)c1)c1ccccn1`, the inhibition was 25.9% (active). Under `COc1cc(/C=C/C(=O)c2ccc(O)cc2)ccc1OCC#N` stands 35.9% (active).
